# Bioassay records (PubChem BioAssay)
# GDH-TPI counter: counter-screen for M. tuberculosis FBA inhibitors: GDH-TPI coupled enzymes; GDH-TPI coupled enzyme counterscreen, NADH absorbance; inhibition, % at 4.8 µM; 360,000 compounds, 1.2% hits; AID 588335; in the data active = inhibition above about 30%;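 also: 0% = DMSO wells and 100% = wells lacking the enzyme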
# FadD28 FP inh: M. tuberculosis FadD28 bisubstrate binding inhibition. inhibition, % at 12.5 µM. 360,000 compounds, 0.22% hits. FadD28 bisubstrate probe binding, fluorescence polarization; in the data active = inhibition above about 8.5%, passing the limit was not always enough
# Mtb FBA inh: Mtb fructose-bisphosphate aldolase inhibition; P9WQA3; purified M. tuberculosis FBA, fluorescence read-out; inhibition, % at 1 µM; 360,000 compounds, 2.3% hits; in the data active = inhibition above about 27%;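 also: 0% = vehicle and 100% = reference inhibitor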
# Target sequence (P9WQA3 whole entry, looked up): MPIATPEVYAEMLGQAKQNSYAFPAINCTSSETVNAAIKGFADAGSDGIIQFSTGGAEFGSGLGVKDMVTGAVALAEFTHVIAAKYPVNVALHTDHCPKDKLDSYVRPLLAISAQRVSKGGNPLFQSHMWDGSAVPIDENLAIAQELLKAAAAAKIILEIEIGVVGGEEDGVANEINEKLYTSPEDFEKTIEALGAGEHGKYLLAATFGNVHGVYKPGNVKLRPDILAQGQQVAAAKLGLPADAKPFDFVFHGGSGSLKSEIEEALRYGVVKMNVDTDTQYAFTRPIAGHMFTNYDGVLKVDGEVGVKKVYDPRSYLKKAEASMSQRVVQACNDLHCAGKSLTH
# 3CLpro inhibitor: SARS-CoV 3CLpro protease inhibition | 290,000 compounds, 0.14% hits | recombinant SARS-CoV 3CLpro, quenched FRET peptide cleavage | inhibition, % at 6 µM | P0C6X7 | AID 1706; in the data active = inhibition above about 12%
# BioA inh: BioA (M. tuberculosis) enzyme inhibition | 360,000 compounds, 0.096% hits | AID 602481 | purified M. tuberculosis BioA enzyme, plate reader | inhibition, % at 9.99 µM; in the data active = inhibition above about 40%
# Numbers without * were called inactive; . = no result shown; + = active, no number. Compounds with a hit are over-represented: about 3.1% of the library has one in this group of screens.
SMILES,GDH-TPI counter,FadD28 FP inh,Mtb FBA inh,3CLpro inhibitor,BioA inh
CCS(=O)(=O)c1ncc(Cl)c(C(=O)Nc2ccc(S(=O)(=O)N3CCC(C)CC3)cc2)n1,10,8.9*,1,4,-4
COc1cc(/C=N/NC(=O)c2ccc(O)cc2)ccc1OCC(=O)N1CC(C)OC(C)C1 (stereo not given),52*,-4,-4,-2,-1
COc1ccccc1NC(=O)N[C@@H]1CC[C@@H](CC(=O)NCc2ccc(Cl)c(Cl)c2)O[C@@H]1CO,.,.,.,.,-1
Cc1ccc(C(=O)N/C(=C\c2ccc(-c3cc(Cl)ccc3Cl)o2)C(=O)NCc2cccnc2)cc1,40*,0,9,2,.
Cc1oc2cc3oc(=O)c4c(c3cc2c1C)CCC4,0,-3,1,-3,-1
COc1cc(/C=N/NC(=O)c2cnn3c(C)cc(-c4ccccc4)nc23)ccc1O,37*,1,-2,-1,2
COC(=O)c1ccc(COc2ccc(C=O)cc2OC)o1,1,1,2,1,2
COc1ccc(C(=O)N2C[C@@H]3[C@H](c4ccccc42)[C@@H](CO)N3C(=O)c2ccc(F)cc2)cc1,.,.,.,.,-1
C[C@@H]1CN([C@@H](C)CO)C(=O)c2cc(NC(=O)c3ccncc3)ccc2O[C@@H]1CN(C)C(=O)Nc1ccc(F)cc1,.,.,.,.,2
CN1C(=O)c2cc(NC(=O)c3ccc(F)c(F)c3)ccc2OC[C@H]2O[C@@H](CC(=O)Nc3ccc4c(c3)COC4)CC[C@@H]21,.,.,.,.,1
CCc1ccc(/C=N/Nc2ncnc3nc[nH]c23)cc1,71*,-3,3,-1,.
Cc1cccn2c(=O)c3cc(C(=O)NC4CCCCC4)n(C)c3nc12,8,-1,5,-7,0
Cc1cc(O)c(C)c(O)c1/C=N/NC(=O)c1cccnc1,31*,-3,-2,2,-1
COc1cc(/C=C2\SC(=O)N(CC(=O)Nc3cccc(C)c3)C2=O)ccc1OC(C)C(=O)O (stereo not given),18,81*,0,.,1
Cn1c(/C=N/NC(=O)c2ccccc2)nc2ccccc21,47*,-3,8,3,-2
COc1ccc(C2C3=C(CCCC3=O)Nc3n[nH]c(C)c32)cc1OC (stereo not given),8,-2,-1,0,1
COc1ccccc1C(C)NCC(=O)NCC(=O)Nc1ccc(F)c(F)c1F (stereo not given),1,-1,1,4,.
Fc1ccc(C2=CC(c3ccc(Br)o3)n3ncnc3N2)cc1 (stereo not given),11,-1,43*,1,.
COc1ccccc1-c1ccc(C(=O)O)o1,5,-1,131*,3,.
COCCN1C=C(C(=O)OC)C(c2cc(Br)c(OC)c(OC)c2)C(C(=O)OC)=C1,3,-2,+,-1,-1
O=C(CN1C(=O)S/C(=C\c2ccccc2)C1=O)Nc1cc([N+](=O)[O-])ccc1O,28,18*,-7,7,8
Cc1cccc(S(=O)(=O)Nc2ccc(-c3nc4ccc(C)cc4s3)cc2)c1,24,-3,+,2,.
Nc1c(C(=O)NCc2ccco2)c2nc3ccccc3nc2n1Cc1ccccc1,8,-5,112*,-9,.
CCn1c(=N)c(C(=O)NC)cc2c(=O)n3cccc(C)c3nc21,11,1,+,.,0
Cc1cccn2c(=O)c3cc(C#N)c(=NC(=O)c4cccs4)n(CCCOC(C)C)c3nc12,12,-1,+,0,.
SMILES,GDH-TPI counter,FadD28 FP inh,Mtb FBA inh,3CLpro inhibitor,BioA inh
Cc1ccc(S(=O)(=O)c2c(N)n(CCN3CCOCC3)c3nc4ccccc4nc23)cc1C,14,0,15,-1,-2
C[C@@H]1CN([C@@H](C)CO)S(=O)(=O)c2ccc(C#CC3CC3)cc2O[C@@H]1CN(C)S(C)(=O)=O,.,.,.,.,5
CCN(CC)c1ccc(N=Cc2c(O)n(-c3ccccc3C)c(=O)[nH]c2=O)cc1,31,0,-3,-7,-3
CCCN(C)C[C@H]1OCCCC[C@@H](C)Oc2ccc(NC(=O)Nc3ccccc3)cc2C(=O)N([C@@H](C)CO)C[C@H]1C,.,.,.,.,-1
CCN1C(=O)[C@@H]2[C@@H](c3ccc(-c4cc(C(C)=O)cs4)cc3)N3CCC[C@@]3(C(=O)OC)[C@@H]2C1=O,36*,-3,10,.,4
Cc1cc(=O)oc2cc(OC(C)C(=O)NCC3CCC(C(=O)O)CC3)ccc12 (stereo not given),18,-2,28*,0,-2
Cc1ccc2nc3c(cc(C(=O)NCCc4ccccc4)c(=N)n3CCN3CCOCC3)c(=O)n2c1,3,-16,188*,0,0
COc1ccc(NC(=O)N[C@H]2CC[C@H](CCn3cc(C4(O)CCCC4)nn3)O[C@@H]2CO)cc1,.,.,.,.,1
CCC(=O)N1[C@@H]2c3ccc(/C=C/c4ccccc4)c(=O)n3C[C@H]1[C@H](CO)[C@H]2C(=O)N1CCOCC1,.,.,.,.,-2
COCCn1c(=NC(=O)c2ccc(S(=O)(=O)N3CCOCC3)cc2)sc2cc(S(N)(=O)=O)ccc21,33*,-8,0,3,0
C/C=C(/C)C(=O)OC1c2c(ccc3ccc(=O)oc23)OC(C)(C)C1OC(=O)/C(C)=C\C (stereo not given),16,-2,12,3,0
CCOC(=O)CCc1c(C)c2ccc(OCc3ccc([N+](=O)[O-])cc3)cc2oc1=O,2,0,8,-3,-2
COc1ccc(/C=[N+](\[O-])C2N(c3ccccc3)C(=S)SC2(C)C)cc1OC (stereo not given),32*,-1,-2,1,.
CN=Cc1nc(-c2ccccc2)oc1O,59*,2,-2,2,-2
Cc1ccccc1-n1c(C)nc2sccc2c1=O,1,-2,1,-2,1
N#CCCn1cc(C(=O)Nc2ccc([N+](=O)[O-])cc2)c(-c2ccccc2)n1,38*,-5,-1,-1,4
NC(Cc1ccc(Oc2ccc(O)cc2)cc1)C(=O)O (stereo not given),.,.,.,-1,.
O=C(C[C@H]1CC[C@@H]2[C@H](COC[C@H](O)CN2C(=O)c2ccccc2)O1)NCCCN1CCOCC1,.,.,.,.,-1
COc1ccc(/C=N/Nc2cc(C)nc(-n3nc(C)cc3C)n2)cc1,17,-4,4,-3,.
O=C(c1cc(N2CCOCC2)c(F)cc1[N+](=O)[O-])N1CCOCC1,15,0,51*,0,-2
CNC(=O)C12CCC(C)(c3nc4cc(C)c(C)cc4nc31)C2(C)C (stereo not given),16,-3,3,-2,0
O=C(C[C@H]1C=C[C@H](NC(=O)c2ccc(F)cc2)[C@@H](CO)O1)NCc1ccncn1,.,.,.,.,2
COc1ccccc1NC(=O)c1cnc2n(c1=O)CCS2,37*,-3,-4,5,1
COc1ccccc1CNC(=O)c1ccc2nc3[nH]c4ccccc4c3nc2c1,40*,-1,0,-6,-4
C[C@@H](NC(=O)C[C@@H]1CC[C@@H]2[C@H](COC[C@H](O)CN2Cc2ccc(C(F)(F)F)cc2)O1)c1ccccc1,.,.,.,.,0
CCN1CCSc2ccc(C(=O)NCc3ccccc3C)cc21,12,-1,129*,0,-1
CCC(=O)N(C)C[C@H]1Oc2cc(C3=CCCC3)ccc2S(=O)(=O)N([C@@H](C)CO)C[C@@H]1C,.,.,.,.,-2
CN1CCc2c(sc3nc(SCC(=O)N4CCOCC4)n(-c4ccc(Cl)cc4)c(=O)c23)C1,51*,-7,25,-1,34
NNC(=O)c1ccc2nc(-c3ccc(Br)cc3)cn2c1,2,-11,11,-3,.
